# The entries come from a sample that favours the strongest signals as a whole.
# B1: AT3G09350(27) (Arabidopsis thaliana), Q84J81 (protein)
# chain: MAKDGPNWDGLLKWSLSHADGTRPTRQLSEEDRKWFMEAMQSQTVDVVKRMKEITLVMQTPEQVLVEHGVTPEDIQDLLDELQEHVESIDMANDLHSIGGLVPLLSFLKNSHANIRAKAADVVSTIVQNNPRSQELVMETNALESLLSNFTSDTDIHARTQALGAISSLIRHNKPGVTAFKLANGYAGLRDALASDSVRFQRKALNLLQYLLQEDDSDRSIATGLGFPRVMMHLASSDDAEIREAALRGLLELSREKNDGSSSIDKSDEKLRQLLEERIKGITLMSQEDLETVKEERQLVDLLWSICYNEPSSLREKGLVVLPGEDALPPDVASKLFEPPLRASAANRNATEKKDEPMKLLGP
# How the values were obtained:
# Assay in all cases: glycan array binding signal (z-score within array); higher = stronger binding
# Details in all cases: glycan notation: IUPAC condensed, linker removed
# [1] = target: Fuc(a1-2)Gal
# Summary of the method: (§1)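 Glycan array binding is given as a within-array Z-score, which can be read as non-binding when negative. The arrays, 3228 of them, came from the Consortium for Functional Glycomics database and were retained only where the protein sequence was available. Z-scores were averaged across arrays of the same protein sequence at different concentrations or buffers and across linkers.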
# [2] = target: Fuc(a1-2)Gal(b1-3)GlcNAc(b1-3)GalNAc
# Summary of the method: as §1
# [3] = target: Fuc(a1-2)Gal(b1-4)GlcNAc(b1-3)[Fuc(a1-3)[Gal(b1-4)]GlcNAc(b1-6)]Gal(b1-4)Glc
# Summary of the method: as §1
# [4] = target: Fuc(a1-2)[Gal(a1-3)]Gal(b1-4)Glc
# Summary of the method: as §1
# [5] = target: Fuc(a1-2)[GalNAc(a1-3)]Gal
# Summary of the method: as §1
# [6] = target: Fuc(a1-2)[GalNAc(a1-3)]Gal(b1-3)GlcNAc(b1-2)Man(a1-3)[Fuc(a1-2)[GalNAc(a1-3)]Gal(b1-3)GlcNAc(b1-2)Man(a1-6)]Man(b1-4)GlcNAc(b1-4)[Fuc(a1-6)]GlcNAc
# Summary of the method: as §1
# [7] = target: Fuc(a1-2)[GalNAc(a1-3)]Gal(b1-4)GlcNAc(b1-2)Man(a1-3)[Fuc(a1-2)[GalNAc(a1-3)]Gal(b1-4)GlcNAc(b1-2)Man(a1-6)]Man(b1-4)GlcNAc(b1-4)[Fuc(a1-6)]GlcNAc
# Summary of the method: as §1
# [8] = target: Fuc(a1-2)[GalNAc(a1-3)]Gal(b1-4)[Fuc(a1-3)]GlcNAc
# Summary of the method: as §1
# [9] = target: Fuc(a1-2)[GalNAc(a1-3)]Gal(b1-4)[Fuc(a1-3)]GlcNAc(b1-3)GalNAc
# Summary of the method: as §1
# [10] = target: Fuc(a1-3)[GalNAc(b1-4)]GlcNAc
# Summary of the method: as §1
# [11] = target: Gal(a1-3)Gal(b1-3)GlcNAc(b1-2)Man
# Summary of the method: as §1
# [12] = target: Gal(a1-3)Gal(b1-3)GlcNAc(b1-6)GalNAc
# Summary of the method: as §1
# [13] = target: Gal(a1-3)Gal(b1-4)[Fuc(a1-3)]GlcNAc
# Summary of the method: as §1
# [14] = target: Gal(a1-3)GalNAc
# Summary of the method: as §1
# [15] = target: Gal(a1-3)[Gal(a1-4)]Gal(b1-4)GlcNAc
# Summary of the method: as §1
# [16] = target: Gal(a1-4)Gal(b1-4)Glc
# Summary of the method: as §1
# [17] = target: Gal(b1-3)GalNAc(a1-3)[Fuc(a1-2)]Gal(b1-4)Glc
# Summary of the method: as §1
# [18] = target: Gal(b1-3)GalNAc(b1-4)Gal(b1-4)Glc
# Summary of the method: as §1
# [19] = target: Gal(b1-3)GlcNAc(b1-3)Gal(b1-3)GlcNAc
# Summary of the method: as §1
# [20] = target: Gal(b1-3)GlcNAc(b1-3)Gal(b1-4)GlcNAc(b1-3)Gal(b1-4)GlcNAc(b1-2)[Gal(b1-3)GlcNAc(b1-3)Gal(b1-4)GlcNAc(b1-3)Gal(b1-4)GlcNAc(b1-6)]Man(a1-6)[Gal(b1-3)GlcNAc(b1-3)Gal(b1-4)GlcNAc(b1-3)Gal(b1-4)GlcNAc(b1-2)Man(a1-3)]Man(b1-4)GlcNAc(b1-4)[Fuc(a1-6)]GlcNAc
# Summary of the method: as §1
# [21] = target: Gal(b1-3)GlcNAc(b1-6)Gal(b1-4)GlcNAc
# Summary of the method: as §1
# [22] = target: Gal(b1-4)Glc6S
# Summary of the method: as §1
# [23] = target: Gal(b1-4)GlcNAc(b1-2)Man(a1-3)[Gal(b1-4)GlcNAc(b1-2)Man(a1-6)][Gal(b1-4)GlcNAc(b1-4)]Man(b1-4)GlcNAc(b1-4)[Fuc(a1-6)]GlcNAc
# Summary of the method: as §1
# [24] = target: Gal(b1-4)GlcNAc(b1-6)Gal(b1-4)GlcNAc
# Summary of the method: as §1
# [25] = target: Gal3S(b1-4)[Fuc(a1-3)]Glc6S
# Summary of the method: as §1
# [26] = target: Gal6P(b1-4)GlcNAc
# Summary of the method: as §1
# [27] = target: Gal6S(b1-3)GlcNAc
# Summary of the method: as §1
# [28] = target: Gal6S(b1-4)Glc
# Summary of the method: as §1
# [29] = target: GalNAc(a1-3)GalNAc
# Summary of the method: as §1
# [30] = target: GalNAc(b1-3)Gal(a1-4)Gal(b1-4)GlcNAc
# Summary of the method: as §1
# [31] = target: GalNAc(b1-4)GlcNAc
# Summary of the method: as §1
# [32] = target: GlcA(b1-3)GlcNAc
# Summary of the method: as §1
# [33] = target: GlcNAc(a1-3)Gal(b1-4)GlcNAc
# Summary of the method: as §1
# [34] = target: GlcNAc(b1-3)Gal(b1-4)GlcNAc(b1-3)Gal(b1-4)GlcNAc(b1-2)Man(a1-3)[GlcNAc(b1-3)Gal(b1-4)GlcNAc(b1-3)Gal(b1-4)GlcNAc(b1-2)Man(a1-6)]Man(b1-4)GlcNAc(b1-4)GlcNAc
# Summary of the method: as §1
# [35] = target: GlcNAc(b1-3)Gal(b1-4)GlcNAc(b1-3)Gal(b1-4)GlcNAc(b1-3)Gal(b1-4)GlcNAc(b1-2)Man(a1-3)[GlcNAc(b1-3)Gal(b1-4)GlcNAc(b1-3)Gal(b1-4)GlcNAc(b1-3)Gal(b1-4)GlcNAc(b1-2)Man(a1-6)]Man(b1-4)GlcNAc(b1-4)GlcNAc
# Summary of the method: as §1
# [36] = target: GlcNAc(b1-4)[GlcNAc(b1-6)]GalNAc
# Summary of the method: as §1
# [37] = target: GlcNAc(b1-6)GalNAc
# Summary of the method: as §1
# [38] = target: Neu5Ac(a2-3)Gal(b1-3)GlcNAc(b1-2)Man(a1-3)[GlcNAc(b1-4)][Neu5Ac(a2-3)Gal(b1-3)GlcNAc(b1-2)Man(a1-6)]Man(b1-4)GlcNAc(b1-4)GlcNAc
# Summary of the method: as §1
# [39] = target: Neu5Ac(a2-3)Gal(b1-4)GlcNAc(b1-2)[Neu5Ac(a2-3)Gal(b1-4)GlcNAc(b1-6)]Man(a1-6)[Neu5Ac(a2-3)Gal(b1-4)GlcNAc(b1-2)Man(a1-3)][GlcNAc(b1-4)]Man(b1-4)GlcNAc(b1-4)GlcNAc
# Summary of the method: as §1
# [40] = target: Neu5Ac(a2-3)Gal(b1-4)GlcNAc(b1-3)Gal(b1-4)GlcNAc(b1-3)Gal(b1-4)GlcNAc
# Summary of the method: as §1
# [41] = target: Neu5Ac(a2-3)Gal(b1-4)GlcNAc(b1-3)Gal(b1-4)[Fuc(a1-3)]GlcNAc
# Summary of the method: as §1
# [42] = target: Neu5Ac(a2-3)Gal(b1-4)[Fuc(a1-3)]GlcNAc(b1-6)[Neu5Ac(a2-3)Gal(b1-3)]GalNAc
# Summary of the method: as §1
# [43] = target: Neu5Ac(a2-3)[GalNAc(b1-4)]Gal(b1-4)GlcNAc
# Summary of the method: as §1
# [44] = target: Neu5Ac(a2-6)Gal(b1-4)GlcNAc(b1-2)Man(a1-3)[Neu5Ac(a2-6)Gal(b1-4)GlcNAc(b1-2)Man(a1-6)]Man(b1-4)GlcNAc(b1-4)GlcNAc
# Summary of the method: as §1
# [45] = target: Neu5Ac(b2-6)Gal(b1-4)GlcNAc
# Summary of the method: as §1
# [46] = target: Neu5Ac9Ac(a2-6)Gal(b1-4)GlcNAc
# Summary of the method: as §1
binder,measurement,setting,value
B1,glycan array binding signal (z-score),[1],-0.113
same,glycan array binding signal (z-score),[2],0.676
same,glycan array binding signal (z-score),[3],-0.595
same,glycan array binding signal (z-score),[4],2.16
same,glycan array binding signal (z-score),[5],-0.506
same,glycan array binding signal (z-score),[6],-0.677
same,glycan array binding signal (z-score),[7],0.007
same,glycan array binding signal (z-score),[8],0.498
same,glycan array binding signal (z-score),[9],5.85
same,glycan array binding signal (z-score),[10],3.56
same,glycan array binding signal (z-score),[11],0.248
same,glycan array binding signal (z-score),[12],-0.449
same,glycan array binding signal (z-score),[13],-0.122
same,glycan array binding signal (z-score),[14],2.5
same,glycan array binding signal (z-score),[15],8.94
same,glycan array binding signal (z-score),[16],2.11
same,glycan array binding signal (z-score),[17],-0.346
same,glycan array binding signal (z-score),[18],1.91
same,glycan array binding signal (z-score),[19],-0.089
same,glycan array binding signal (z-score),[20],-0.059
same,glycan array binding signal (z-score),[21],3.05
same,glycan array binding signal (z-score),[22],0.57
same,glycan array binding signal (z-score),[23],-0.391
same,glycan array binding signal (z-score),[24],3.1
same,glycan array binding signal (z-score),[25],-0.174
same,glycan array binding signal (z-score),[26],-0.424
same,glycan array binding signal (z-score),[27],-0.146
same,glycan array binding signal (z-score),[28],-0.106
same,glycan array binding signal (z-score),[29],-0.182
same,glycan array binding signal (z-score),[30],4.3
same,glycan array binding signal (z-score),[31],7.59
same,glycan array binding signal (z-score),[32],-0.957
same,glycan array binding signal (z-score),[33],-0.46
same,glycan array binding signal (z-score),[34],0.28
same,glycan array binding signal (z-score),[35],0.057
same,glycan array binding signal (z-score),[36],-0.008
same,glycan array binding signal (z-score),[37],0.847
same,glycan array binding signal (z-score),[38],-0.8
same,glycan array binding signal (z-score),[39],-0.435
same,glycan array binding signal (z-score),[40],0.446
same,glycan array binding signal (z-score),[41],-0.305
same,glycan array binding signal (z-score),[42],0.415
same,glycan array binding signal (z-score),[43],-0.121
same,glycan array binding signal (z-score),[44],0.535
same,glycan array binding signal (z-score),[45],0.639
same,glycan array binding signal (z-score),[46],-0.732
